From PubChem BioAssay AID1508625 (Wald Lab, School of Medicine, Case Western Reserve …, 2021)

Assay: enhancers of NK cell killing of ovarian tumor cells, primary screen, imaging, OVCAR3, primary NK cells, calcein-AM imaging (AID 1508625);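 also: compound given to NK cells 16 h before adding targets at 1.5 to 1 ratio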
Conditions: OVCAR3 lysis by primary NK cells, at 5 µM; z-score: measured here: robust Z-score, single-point normalisation

SMILES | corrected activity, negative = more killing | z-score
Cc1ccc(C)c(NC(=O)c2ccc(-c3ccccc3)cc2)c1 | -4.26% | -1.81
CC(C)NC(=O)CC(=O)NN=C1CCCC1 | -6.06% | -2.58
COC(=O)c1ccc(CSc2nc3c(cnn3-c3ccc(C)cc3)c(=O)[nH]2)o1 | -3.63% | -0.89
